Results published in PubChem BioAssay AID1159580 (chemical genetic matrix, 2015).
Hit rate of the full screen: of about 5,500 compounds, about 2,000 (36%) were called active. Roughly 18% stayed inconclusive and do not appear here. Rule as the data show it: active = normalized growth mostly below about 0.91 (no sharp cut-off); inconclusive = no clear call, values can overlap the other calls; inactive = mostly above about 0.92. The list shows a part of the results.

Experiment: chemical genetic growth profiling, strain panel (AID 1159580);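 also: tested at 20 µM; growth read once vehicle control cultures reached saturation at 30 °C; 1 = growth at the plate median or of vehicle wells; lower values mean less growth of the strain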
Settings: S. cerevisiae deletion strains, growth OD
[1] = locus YAR019C, strain CDC15, hits give low values
[2] = locus YBL105C, strain PKC1, hits give low values
[3] = locus YBR135W, strain CKS1, hits give low values
[4] = locus YBR136W, strain MEC1, hits give low values
[5] = locus YBR160W, strain CDC28, hits give low values
[6] = locus YDL017W, strain CDC7, hits give low values
[7] = locus YDL028C, strain MPS1, hits give low values
[8] = locus YDL101C, strain DUN1, hits give low values
[9] = locus YDL108W, strain KIN28, hits give low values
[10] = locus YDL132W, strain cdc53, hits give low values
[11] = locus YDL214C, strain PRR2, hits give low values
[12] = locus YDR052C, strain DBF4, hits give low values
[13] = locus YDR054C, strain cdc34, hits give low values
[14] = locus YDR226W, strain ADK1, hits give low values
[15] = locus YDR477W, strain SNF1, hits give low values
[16] = locus YER123W, strain YCK3, hits give low values
[17] = locus YER133W, strain GLC7, hits give low values
[18] = locus YFL009W, strain cdc4, hits give low values
[19] = locus YFL029C, strain CAK1, hits give low values
[20] = locus YFR003C, strain YPI1, hits give low values
[21] = locus YFR019W, strain FAB1, hits give low values
[22] = locus YFR028C, strain CDC14, hits give low values
[23] = locus YGR040W, strain KSS1, hits give low values
[24] = locus YGR052W, strain FMP48, hits give low values
[25] = locus YGR092W, strain DBF2, hits give low values
[26] = locus YHR030C, strain SLT2, hits give low values
[27] = locus YHR079C, strain IRE1, hits give low values
[28] = locus YHR082C, strain KSP1, hits give low values
[29] = locus YHR205W, strain SCH9, hits give low values
[30] = locus YIL147C, strain SLN1, hits give low values
[31] = locus YJL095W, strain BCK1, hits give low values
[32] = locus YJL128C, strain PBS2, hits give low values
[33] = locus YJL157C, strain FAR1, hits give low values
[34] = locus YJR016C, strain ILV3, hits give low values
[35] = locus YJR066W, strain TOR1 (second series), hits give low values
[36] = locus YJR066W, strain TOR1, hits give low values
[37] = locus YKL048C, strain ELM1, hits give low values
[38] = locus YKL067W, strain YNK1, hits give low values
[39] = locus YKL101W, strain HSL1, hits give low values
[40] = locus YKL193C, strain SDS22, hits give low values
[41] = locus YKL203C, strain TOR2, hits give low values
[42] = locus YLR113W, strain HOG1, hits give low values
[43] = locus YLR133W, strain CKI1, hits give low values
[44] = locus YLR403W, strain SFP1, hits give low values
[45] = locus YML070W, strain DAK1, hits give low values
[46] = locus YMR001C, strain CDC5, hits give low values
[47] = locus YMR205C, strain PFK2 (second series), hits give low values
[48] = locus YMR277W, strain FCP1, hits give low values
[49] = locus YNL006W, strain LST8, hits give low values
[50] = locus YNL020C, strain ARK1, hits give low values
[51] = locus YNL161W, strain CBK1, hits give low values
[52] = locus YNL183C, strain NPR1, hits give low values
[53] = locus YNL207W, strain RIO2, hits give low values
[54] = locus YNL222W, strain SSU72, hits give low values
[55] = locus YNL307C, strain MCK1 (second series), hits give low values
[56] = locus YOL078W, strain AVO1, hits give low values
[57] = locus YOL136C, strain PFK27, hits give low values
[58] = locus YOR061W, strain CKA2, hits give low values
[59] = locus YOR119C, strain RIO1, hits give low values
[60] = locus YOR231W, strain MKK1, hits give low values
[61] = locus YOR329C, strain SCD5, hits give low values
[62] = locus YPL031C, strain PHO85, hits give low values
[63] = locus YPL153C, strain RAD53, hits give low values
[64] = locus YPL204W, strain HRR25, hits give low values
[65] = locus YPL209C, strain IPL1, hits give low values
[66] = locus YPL256C, strain CLN2, hits give low values
[67] = locus YPR025C, strain CCL1, hits give low values
[68] = locus YPR106W, strain ISR1, hits give low values
[69] = locus YPR111W, strain DBF20, hits give low values
[70] = strain NNK1, hits give low values
[71] = strain TSCII, hits give low values

Measured: normalized growth

Cc1cc(C)c(/C=C2\C(=O)Nc3ccccc32)[nH]1
inactive: locus YAL013W, strain DEP1, hits give low values 0.967 | locus YAL040C, strain CLN3, hits give low values 1.06 | locus YCL061C, strain MRC1 (second series), hits give low values 0.994 | locus YDR150W, strain NUM1, hits give low values 0.939 | locus YDR363W, strain ESC2, hits give low values 0.987 | locus YER002W, strain NOP16, hits give low values 0.999 | locus YGR078C, strain PAC10, hits give low values 0.991 | locus YGR229C, strain SMI1, hits give low values 0.917 | locus YMR263W, strain SAP30, hits give low values 0.99 | locus YNL128W, strain TEP1, hits give low values 0.935 | locus YNL153C, strain GIM3, hits give low values 0.872 | locus YNL175C, strain NOP13, hits give low values 0.992 | locus YNL197C, strain WHI3, hits give low values 0.934 | locus YNL224C, strain SQS1, hits give low values 0.929
active: locus YMR307W, strain GAS1, hits give low values 0.887 | locus YOR083W, strain WHI5 (second series), hits give low values 0.847

O=C1Nc2ccccc2/C1=C\c1ccc(Cl)cc1
inactive: [1] 0.946 | [2] 0.943 | [3] 0.94 | [4] 0.941 | [5] 0.947 | [6] 0.945 | [7] 0.947 | [8] 0.967 | [9] 0.948 | [10] 0.94 | [11] 0.801 | [12] 0.954 | [13] 0.927 | [14] 0.937 | [15] 0.817 | [16] 0.8 | [17] 0.815 | [18] 0.942 | [19] 0.95 | [20] 0.942 | [21] 0.924 | [22] 0.941 | [23] 0.823 | [24] 0.779 | [25] 0.82 | [27] 0.776 | [28] 0.794 | [30] 0.944 | [31] 0.741 | [32] 0.852 | [33] 0.819 | [34] 0.946 | [35] 0.651 | [36] 0.781 | [37] 0.862 | [38] 0.867 | [39] 0.829 | [40] 0.942 | [41] 0.91 | [43] 0.818 | [44] 0.714 | [45] 0.81 | [46] 0.94 | [47] 0.825 | [48] 0.936 | [49] 0.956 | [50] 0.801 | [51] 0.948 | [52] 0.788 | [53] 0.947 | [54] 0.945 | [55] 0.844 | [56] 0.951 | [57] 0.833 | [58] 0.853 | [59] 0.9 | [60] 0.863 | [61] 0.949 | [62] 0.816 | [63] 0.836 | [64] 0.824 | [65] 0.943 | [67] 0.943 | [68] 0.926 | [69] 0.917 | [70] 0.92 | [71] 0.949
active: [26] 0.755 | [29] 0.519 | [42] 0.692 | [66] 0.742

CN1C[C@H](C(=O)N[C@]2(C)C[C@@]3(O)C4CCCN4C(=O)[C@H](Cc4ccccc4)N3C2=O)C=C2c3cccc4[nH]cc(c34)C[C@H]21 (stereo partly specified)
inactive: [26] 0.986 | [27] 0.994 | [31] 0.958 | [36] 0.945 | [42] 1 | [52] 0.944 | [60] 0.997 | [66] 0.981

O=C1Nc2ccccc2/C1=C/c1ccc(Oc2ccccc2)nc1
inactive: [1] 0.965 | [2] 0.959 | [3] 0.957 | [4] 0.975 | [5] 0.962 | [6] 0.973 | [7] 0.966 | [8] 0.96 | [9] 0.967 | [10] 0.962 | [11] 0.866 | [12] 0.98 | [13] 0.948 | [14] 0.96 | [15] 0.874 | [16] 0.885 | [17] 0.898 | [18] 0.959 | [19] 0.975 | [20] 0.964 | [21] 0.95 | [22] 0.959 | [23] 0.892 | [24] 0.844 | [25] 0.803 | [27] 0.836 | [28] 0.82 | [29] 0.788 | [30] 0.947 | [31] 0.835 | [32] 0.877 | [33] 0.891 | [34] 0.967 | [35] 0.851 | [36] 0.775 | [37] 0.894 | [38] 0.857 | [39] 0.879 | [40] 0.959 | [41] 0.944 | [43] 0.86 | [44] 0.826 | [45] 0.915 | [46] 0.967 | [47] 0.889 | [48] 0.95 | [49] 0.975 | [50] 0.869 | [51] 0.976 | [52] 0.811 | [53] 0.962 | [54] 0.956 | [55] 0.843 | [56] 0.962 | [57] 0.897 | [58] 0.843 | [59] 0.867 | [60] 0.858 | [61] 0.967 | [62] 0.858 | [63] 0.845 | [64] 0.847 | [65] 0.971 | [67] 0.956 | [68] 0.957 | [69] 0.945 | [70] 0.971 | [71] 0.965
active: [26] 0.615 | [42] 0.846 | [66] 0.859
